High-throughput results deposited in PubChem BioAssay by several laboratories.
Mdm2-MdmX inh – inhibitors of human Mdm2-MdmX association, primary screen, cell-based, luminescence, split luciferase, SaOS-2, uHTS; Protein Mdm4 (Homo sapiens) + E3 ubiquitin-protein ligase Mdm2 (Homo sapiens), …; SaOS-2 split-luciferase Mdm2/MdmX complementation; inhibition, % at 8 µM; 330,000 compounds, 3% hits; AID 485346, 2010;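 active = inhibition of at least 50% at 8 µM in the primary screen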
Target sequence (O15151 whole entry, looked up): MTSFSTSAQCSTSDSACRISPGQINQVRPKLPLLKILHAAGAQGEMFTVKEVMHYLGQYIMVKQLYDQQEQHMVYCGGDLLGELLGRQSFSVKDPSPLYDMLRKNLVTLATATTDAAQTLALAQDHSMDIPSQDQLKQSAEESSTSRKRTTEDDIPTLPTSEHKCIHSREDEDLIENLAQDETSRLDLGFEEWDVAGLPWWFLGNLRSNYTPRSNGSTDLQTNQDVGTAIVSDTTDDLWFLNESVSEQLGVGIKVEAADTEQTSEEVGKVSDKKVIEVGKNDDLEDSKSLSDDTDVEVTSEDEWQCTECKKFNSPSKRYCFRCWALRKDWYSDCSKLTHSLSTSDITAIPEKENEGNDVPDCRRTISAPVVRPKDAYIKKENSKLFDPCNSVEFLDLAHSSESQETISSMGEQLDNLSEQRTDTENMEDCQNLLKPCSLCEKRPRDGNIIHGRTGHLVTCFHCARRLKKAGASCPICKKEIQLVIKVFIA
Target sequence (Q00987 whole entry, looked up): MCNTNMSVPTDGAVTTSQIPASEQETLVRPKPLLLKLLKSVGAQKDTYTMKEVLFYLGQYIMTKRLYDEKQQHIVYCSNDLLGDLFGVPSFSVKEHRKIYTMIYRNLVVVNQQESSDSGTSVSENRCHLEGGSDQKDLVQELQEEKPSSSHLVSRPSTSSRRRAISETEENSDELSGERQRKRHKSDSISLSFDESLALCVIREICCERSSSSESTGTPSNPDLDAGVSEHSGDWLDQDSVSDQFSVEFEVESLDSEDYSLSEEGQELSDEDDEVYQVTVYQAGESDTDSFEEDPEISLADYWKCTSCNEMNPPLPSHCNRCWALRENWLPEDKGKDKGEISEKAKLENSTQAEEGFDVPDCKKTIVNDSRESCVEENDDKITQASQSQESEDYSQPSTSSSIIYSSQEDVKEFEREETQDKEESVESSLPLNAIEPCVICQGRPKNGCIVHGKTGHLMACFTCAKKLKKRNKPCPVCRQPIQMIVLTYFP
Beta apoptosis – inhibitors of cytokine-induced beta cell apoptosis, primary screen, luminescence; INS-1E cytokine-induced death, ATP luminescence, 48 h; percent of positive-control rescue, neutral wells zero; protection from apoptosis, % (concentration not given with the values); 300,000 compounds, 0.8% hits; AID 435005, 2010;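 active = Every replicate reaches about 75%, or at least half do and their mean reaches it too, limit read from the data; inconclusive = At least half of replicates reach the limit but their mean does not; inactive = Under half of replicates reach the limit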;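 note: higher means more ATP so stronger rescue from cytokine killing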
697 NFkB inh – inhibitors of PMA/ionomycin-induced NF-kB reporter, 697 cells, primary screen, B-cell NF-kB inhibitor project, cell-based, luminescence, uHTS; inhibition, % at 4 µM; 330,000 compounds, 0.33% hits; 697 B-cell NF-kB luciferase reporter, 16 h; in the data active = inhibition above about 35%
Jurkat NFkB inh – inhibitors of induced NF-kB luciferase reporter, primary screen, TCR NF-kB activation inhibitor project, cell-based, luminescence, uHTS. Jurkat, PMA/ionomycin-induced NF-kB luciferase reporter. inhibition, % at 4 µM. AID 435003, 2010. 330,000 compounds, 0.53% hits; in the data active = inhibition above about 50%
Gli-Sufu antag – Gli-Sufu pathway antagonists, primary screen, luciferase luminescence, Sufu-KO-LIGHT cells, uHTS; Sufu-KO-LIGHT fibroblasts, Gli luciferase reporter luminescence; inhibition, % at 5 µM; 340,000 compounds, 0.74% hits;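 active = inhibition above about 55%, limit read from the data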
CSC inhib – cancer stem cell viability inhibitors, primary screen, luminescence. inhibition, % at 7.5 µM. 300,000 compounds, 1.1% hits. AID 2717, 2010. cancer stem cell-like cells viability; in the data active = inhibition above about 75%; inconclusive = no clear call, values can overlap the other calls; tested in HMLE shEcad cells
Mdm2-MdmX conf – Mdm2-MdmX complex disruptors, retested hits, confirmation, luminescence, single concentration | shares compounds with Mdm2-MdmX inh | Mdm2-MdmX binding, luminescent assay | inhibition, % at 8 µM | 10,000 compounds, 55% hits; in the data active = inhibition above about 40%
FLuc counter – full-length luciferase signal inhibition, confirmation, counter-screen for Mdm2/MdmX interaction inhibitor project, cell-based, single concentration, SaOS-2; 6,200 compounds, 77% hits; inhibition, % at 8 µM; AID 504607, 2011; SaOS-2 full-length luciferase counterscreen, luminescence; shares compounds with Mdm2-MdmX inh;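 active = mean inhibition at 8 µM reaching about 37%, which flags the compound as non-specific, limit read from the data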;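 note: p53-null SaOS-2 cells with luciferase driven by a doxycycline-inducible promoter; compound on cells about two nights before reading with doxycycline added after day one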
Gli-Sufu confirm – Gli-SUFU pathway antagonists, confirmation, single concentration, luciferase luminescence, Sufu-KO-LIGHT cells; inhibition, % at 5 µM; Gli luciferase reporter; shares compounds with Gli-Sufu antag; 2,500 compounds, 40% hits;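 active = mean inhibition at 5 µM reaching about 45%, limit read from the data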
Gli cytotox – cytotoxicity in Sufu-KO-LIGHT cells, confirmation, cytotoxicity control for Gli-SUFU antagonist project, cell-based, ATP luminescence, single concentration; shares compounds with Gli-Sufu antag; 2,500 compounds, 32% hits; cytotoxicity, % at 5 µM; AID 651994, 2013;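 active = mean cytotoxicity at 5 µM above about 25%, limit read from the data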;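 note: cells exposed to compound overnight for roughly 16 to 18 hours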
Wnt3a cs – Wnt3a reporter signal inhibition, confirmation, counter-screen for Gli-SUFU antagonist project, Wnt-LIGHT cells, luminescence, single concentration; shares compounds with Gli-Sufu antag; Wnt3a-driven luciferase reporter; inhibition, % at 6.25 µM; 2,500 compounds, 20% hits; AID 651995, 2013;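 active = mean inhibition above about 25%, limit read from the data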
Of the large screens only hits and unclear results are named; the others gave an inactive call (follow-up assays come after a bar, where shown). Sampled rows, rich in hits. Any-hit rate of the full collection: about 4.5%.

C/C(Cl)=C\Cn1c(N2CCCC2)nc2c1c(=O)n(C)c(=O)n2C	none
O=C(N/N=C/c1ccccc1O)c1cccc(C(F)(F)F)c1	Mdm2-MdmX inh 69, Beta apoptosis inconclusive, Gli-Sufu antag 66, CSC inhib 78 | Mdm2-MdmX conf 73 | FLuc counter inactive | Gli-Sufu confirm 62 | Gli cytotox 36 | Wnt3a cs 58
O=c1c(N=Nc2ccc(O)cc2)c(-c2ccccc2)[nH]n1-c1ccc([N+](=O)[O-])cc1	Mdm2-MdmX inh 100 | Mdm2-MdmX conf inactive | Gli-Sufu confirm inactive | Gli cytotox inactive | Wnt3a cs 67
CC(C)CNC(=O)COC(=O)c1ccc2c(c1)C(=O)N(Cc1ccco1)C2=O	none
N#Cc1c(C(F)(F)F)cc(-c2ccccc2)nc1SCC(=O)Nc1sc2c(c1C#N)CCC2	Mdm2-MdmX inh 72, Gli-Sufu antag 68 | Mdm2-MdmX conf 64 | FLuc counter 55 | Gli-Sufu confirm 76 | Gli cytotox inactive | Wnt3a cs 54
COc1ccc(-c2nn(Cc3ccccc3)cc2C(=O)N2CCN(c3ccccn3)CC2)cc1OC	none
O=C(CN1CCCCC1)Nc1cc(Cl)ccc1Oc1ccccc1	none
CCOC(=O)c1oc2ccc(S(=O)(=O)n3nc(-c4ccc(Cl)cc4)cc3N)cc2c1C	Mdm2-MdmX inh 62 | Mdm2-MdmX conf 54 | FLuc counter 57 | Gli-Sufu confirm inactive | Gli cytotox inactive | Wnt3a cs inactive
COc1ccc(Cc2nnc(N/N=C/c3ccc(O)cc3)[nH]c2=O)cc1OC	Mdm2-MdmX inh 66, Beta apoptosis 99, Gli-Sufu antag 82, CSC inhib 102 | Mdm2-MdmX conf 70 | FLuc counter inactive | Gli-Sufu confirm 85 | Gli cytotox 29 | Wnt3a cs 73
CCc1cc(=O)oc2cc3occ(C)c3cc12	none
COc1ccc(NS(=O)(=O)c2cccc(NC(=O)c3ccc(S(=O)(=O)N4CCCCCC4)cc3)c2)cc1	Mdm2-MdmX inh 53, Beta apoptosis 100, Gli-Sufu antag 61 (no result: CSC inhib) | Mdm2-MdmX conf inactive | Gli-Sufu confirm 63 | Gli cytotox inactive | Wnt3a cs 28
COc1ccc(-c2nsc3c(N4CCCCC4C)ncnc23)cc1 (stereo not given)	Mdm2-MdmX inh 84, Gli-Sufu antag 81 | Mdm2-MdmX conf 91 | FLuc counter inactive | Gli-Sufu confirm 91 | Gli cytotox 47 | Wnt3a cs 105
CCC(C)Sc1ccc(-c2nc3ccc(Cl)cn3c2NCc2ccccc2)cc1 (stereo not given)	none
CCN(CC)S(=O)(=O)c1cccc(C(=O)N/N=C/c2cccc(O)c2O)c1	Mdm2-MdmX inh 60, Gli-Sufu antag 71, CSC inhib 98 | Mdm2-MdmX conf 66 | FLuc counter 39 | Gli-Sufu confirm 51 | Gli cytotox 48 | Wnt3a cs 36
